Data from PubChem BioAssay (NCI).
This is part of a sample that, as a whole, favours compounds with a hit. Of some 79,000 tested, about 15% had one in any assay. Activity calls are given as the source filed them. No stated cut-off is given here; in the data, active means growth inhibition above about 70%; inactive means the rest.

How the values were obtained:
[1] = NCI Yeast Anticancer Drug Screen. Data for the mec2-1 strain (AID 157); conditions: S. cerevisiae mec2-1 strain, active compounds read high
Outline: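 Yeast mec2-1 mutant treated with compound. Readout: growth inhibition vs vehicle controls.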

[2] = NCI Yeast Anticancer Drug Screen. Data for the rad14 strain (AID 159);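 further: 0% = growth of vehicle-treated control cultures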; conditions: S. cerevisiae rad14 strain growth inhibition, active compounds read high
Outline: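 Vehicle-treated cultures served as the baseline for growth inhibition of a DNA repair-mutant yeast strain exposed to each compound.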

[3] = NCI Yeast Anticancer Drug Screen. Data for the sgs1 mgt1 strain (AID 161);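 further: 0% = growth of cultures given vehicle only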; conditions: S. cerevisiae sgs1 mgt1 strain, active compounds read high
Outline: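 Mutant yeast exposed to compound; growth scored against vehicle-only wells.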

[4] = NCI Yeast Anticancer Drug Screen. Data for the CLN2oe strain (AID 163);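 further: 0% = growth of vehicle-only control cultures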; conditions: S. cerevisiae CLN2oe strain, active compounds read high
Outline: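 Read-out: yeast growth inhibition, expressed relative to vehicle-only controls. The strain bears an engineered cell-cycle alteration.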

[5] = NCI Yeast Anticancer Drug Screen. Data for the cln2 rad14 strain (AID 165);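 further: 0% = growth equal to vehicle treated cultures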; conditions: S. cerevisiae cln2 rad14 strain, active compounds read high
Outline: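 cln2 rad14 yeast strain; compound exposure; growth inhibition read vs vehicle controls.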

[6] = NCI Yeast Anticancer Drug Screen. Data for the bub3 strain (AID 167); conditions: S. cerevisiae bub3 mutant strain, active compounds read high
Outline: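 Inhibition values come from growth of compound-treated mutant yeast normalised to vehicle-treated controls.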

[7] = NCI Yeast Anticancer Drug Screen. Data for the wt2 strain (AID 169);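 further: 0% = growth of vehicle-treated yeast cultures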; conditions: S. cerevisiae wt2 strain growth inhibition, active compounds read high
Outline: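 Read-out: growth inhibition versus vehicle-treated control cultures after compound exposure of the yeast strain.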

[8] = NCI Yeast Anticancer Drug Screen. Data for the mlh1 strain (AID 171);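 further: 0% = growth of vehicle-treated control cultures of the same strain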; conditions: S. cerevisiae mlh1 strain growth inhibition, active compounds read high
Outline: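 Read-out: growth inhibition versus vehicle controls. Strain: engineered yeast with a defined DNA repair or cell cycle defect, compound-treated.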

[9] = NCI Yeast Anticancer Drug Screen. Data for the sgs1 strain (AID 173);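 further: 0% = growth of vehicle-only control cultures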; conditions: S. cerevisiae sgs1 mutant, active compounds read high
Outline: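 Read-out: yeast growth inhibition relative to vehicle controls, following compound exposure of a strain with a defined DNA repair/cell cycle alteration.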

[10] = NCI Yeast Anticancer Drug Screen. Data for the mlh1 rad18 strain (AID 175); conditions: S. cerevisiae mlh1 rad18 strain growth inhibition, active compounds read high
Outline: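 Yeast w/ defined DNA-repair lesions; compound exposure; growth vs vehicle controls → % inhibition.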

[11] = NCI Yeast Anticancer Drug Screen. Data for the rad18 strain (AID 177); conditions: S. cerevisiae rad18 mutant growth inhibition, active compounds read high
Outline: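 Readout: growth inhibition vs vehicle controls. Cells: genetically altered yeast strain, DNA repair defect.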

[12] = NCI Yeast Anticancer Drug Screen. Data for the rad52 strain (AID 147);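 further: 0% = growth of vehicle-treated control cultures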; conditions: S. cerevisiae rad52 mutant growth inhibition, active compounds read high
Outline: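 Read-out: growth inhibition versus vehicle-treated controls. Cells were a DNA repair-deficient yeast strain treated with compounds.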

[13] = NCI Yeast Anticancer Drug Screen. Data for the wt1 strain (AID 149);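 further: 0% = growth of vehicle-treated wt1 cultures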; conditions: S. cerevisiae wt1 strain (SPY 50644) growth inhibition, active compounds read high
Outline: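 Vehicle-normalised growth inhibition; strain wt1; compound exposure.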

[14] = NCI Yeast Anticancer Drug Screen. Data for the rad50EPP+ strain (AID 151);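 further: 0% = growth of vehicle-treated control cultures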; conditions: S. cerevisiae rad50 mutant strain, active compounds read high
Outline: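 Growth inhibition read against vehicle controls in rad50EPP+ yeast, a strain altered in DNA damage repair, after compound exposure.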

[15] = NCI Yeast Anticancer Drug Screen. Data for the mgt1 strain (AID 153); conditions: S. cerevisiae mgt1 mutant growth inhibition, active compounds read high
Outline: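 mgt1 yeast grown with test compound; read-out is growth inhibition versus vehicle-treated cultures.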

[16] = NCI Yeast Anticancer Drug Screen. Data for the rad50 strain (AID 155);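 further: 0% = growth of vehicle-only cultures of the same strain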; conditions: S. cerevisiae rad50 strain growth inhibition, active compounds read high
Outline: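 A DNA repair-deficient yeast mutant serves as the test organism; compound-induced growth inhibition is calculated against vehicle-treated cells.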

[17] = at 5.0 µM (retest, dose inferred, filed as 0.5)
[18] = at 50.0 µM (retest, dose inferred, filed as 5.0)

Measured: growth inhibition

CC(NCCN(C)C)C1CCC2C3CCc4cc(O)ccc4C3CCC12C (stereo unspecified)
inactive: [1]; [17] 2% | [1]; at 11.0 µM 14% | [1]; at 33.0 µM 68% | [1]; [18] 49% | [1]; at 50.0 µM 61.2% | [2]; at 1.2 µM 3% | [2]; at 3.7 µM 4% | [2]; at 11.0 µM 13% | [2]; at 33.0 µM 65% | [3]; [17] 7% | [3]; [18] 47% | [4]; at 1.2 µM 1% | [4]; at 3.7 µM 1% | [4]; at 11.0 µM 11% | [4]; at 33.0 µM 61% | [5]; [17] 35% | [5]; [18] 29% | [5]; at 50.0 µM 41.7% | [6]; at 1.2 µM 6% | [6]; at 3.7 µM 11% | [6]; [17] -4% | [6]; at 11.0 µM 33% | [6]; [18] 44% | [6]; at 50.0 µM 63.1% | [7]; at 1.2 µM -1% | [7]; at 3.7 µM 0% | [7]; at 11.0 µM 15% | [8]; at 1.2 µM 4% | [8]; at 3.7 µM 4% | [8]; at 11.0 µM 26% | [9]; at 1.2 µM 3% | [9]; at 3.7 µM 9% | [9]; at 11.0 µM 42% | [10]; [17] 4% | [10]; [18] 59% | [11]; at 1.2 µM 22% | [11]; at 3.7 µM 20% | [11]; at 11.0 µM 52%
active: [1]; at 100.0 µM 97% | [2]; at 100.0 µM 98% | [3]; at 50.0 µM 91.2% | [4]; at 100.0 µM 95% | [6]; at 33.0 µM 76% | [6]; at 100.0 µM 94% | [7]; at 33.0 µM 84% | [7]; at 100.0 µM 97% | [8]; at 33.0 µM 78% | [8]; at 100.0 µM 97% | [9]; at 33.0 µM 87% | [9]; at 100.0 µM 96% | [10]; at 50.0 µM 82.4% | [11]; at 33.0 µM 91% | [11]; at 100.0 µM 95%

CCCCN(CCCC)C(=O)/C=C/c1ccccc1
inactive: [12]; at 1.2 µM -12% | [12]; at 3.7 µM -9% | [12]; at 11.0 µM -11% | [12]; at 33.0 µM 18% | [13]; at 1.2 µM 0% | [13]; at 3.7 µM 3% | [13]; at 11.0 µM 11% | [13]; at 33.0 µM 10% | [14]; at 1.2 µM -7% | [14]; at 3.7 µM -20% | [14]; at 11.0 µM -2% | [14]; at 33.0 µM 14% | [14]; at 100.0 µM 33% | [15]; at 1.2 µM -4% | [15]; at 3.7 µM -9% | [15]; at 11.0 µM -5% | [15]; at 33.0 µM -1% | [15]; at 100.0 µM 48% | [16]; at 1.2 µM -15% | [16]; at 3.7 µM -12% | [16]; [17] 5% | [16]; at 11.0 µM -10% | [16]; at 33.0 µM 15% | [1]; at 1.2 µM -5% | [1]; at 3.7 µM -5% | [1]; [17] -1% | [1]; at 11.0 µM -6% | [1]; at 33.0 µM -4% | [2]; at 1.2 µM -1% | [2]; at 3.7 µM -9% | [2]; at 11.0 µM -3% | [2]; at 33.0 µM 23% | [2]; at 100.0 µM 65% | [3]; [17] 4% | [4]; at 1.2 µM -9% | [4]; at 3.7 µM -6% | [4]; at 11.0 µM -23% | [4]; at 33.0 µM -9% | [4]; at 100.0 µM 43% | [5]; [17] 7% | [5]; [18] 20% | [5]; at 50.0 µM 68% | [6]; at 1.2 µM -2% | [6]; at 3.7 µM 10% | [6]; [17] 18% | [6]; at 11.0 µM 21% | [6]; at 33.0 µM 33% | [7]; at 1.2 µM 6% | [7]; at 3.7 µM -4% | [7]; at 11.0 µM 12% | [7]; at 33.0 µM 47% | [8]; at 1.2 µM -9% | [8]; at 3.7 µM -4% | [8]; at 11.0 µM -5% | [8]; at 33.0 µM 18% | [9]; at 1.2 µM -17% | [9]; at 3.7 µM -6% | [9]; at 11.0 µM 8% | [9]; at 33.0 µM 33% | [10]; [17] -3% | [11]; at 1.2 µM -6% | [11]; at 3.7 µM -9% | [11]; at 11.0 µM -3% | [11]; at 33.0 µM 4% | [11]; at 100.0 µM 61%
active: [12]; at 100.0 µM 93% | [13]; at 100.0 µM 82% | [16]; [18] 84% | [16]; at 50.0 µM 93.3% | [16]; at 100.0 µM 89% | [1]; [18] 85% | [1]; at 50.0 µM 92.2% | [1]; at 100.0 µM 79% | [3]; [18] 92% | [3]; at 50.0 µM 92.2% | [6]; [18] 76% | [6]; at 50.0 µM 74.2% | [6]; at 100.0 µM 70% | [7]; at 100.0 µM 97% | [8]; at 100.0 µM 85% | [9]; at 100.0 µM 87% | [10]; [18] 88% | [10]; at 50.0 µM 81.2%
